# Source: PubChem BioAssay (National Center for Advancing Translational Sciences (NCATS))
# Tau fibril FP = blocks human tau fibril formation measured by polarization; P10636; Potency, µM (top dose mostly 57.7 µM), actives largely listed as inhibitors; 0.39% of 280,000 active; K18 P301L tau heparin fibrillization, Alexa594 FP, 6 h; AID 1468; active = well fitted curve in the direction sought with a large enough effect; inconclusive = small, poorly fitted or top-dose-only effect, or another doubt; inactive = no such curve, though single readings can be large; an effect the other way counts as inactive or inconclusive; note: nearly all actives have a fitted effect of over 55% in size
#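 K18 P301L tau (15 uM unlabeled/0.24 uM Alexa 594-labeled, final) + compound + heparin 20 uM final; 100 mM NaOAc pH 7; 6 hr 37 C; ThT 30 uM final added, 1 hr RT; FP ex 555/em 632 nm.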
# KDM4E inh = JMJD2E (human) inhibition; 1.6% of 230,000 active; B2RXH2; JMJD2E catalytic domain, FDH-coupled NADH fluorescence (FDH is formaldehyde dehydrogenase); Potency, µM (doses to about 57.1 µM), usual class: inhibitors; note: nearly all actives have a fitted effect of over 50% in size
# Target sequence (B2RXH2 1-337 limits assumed): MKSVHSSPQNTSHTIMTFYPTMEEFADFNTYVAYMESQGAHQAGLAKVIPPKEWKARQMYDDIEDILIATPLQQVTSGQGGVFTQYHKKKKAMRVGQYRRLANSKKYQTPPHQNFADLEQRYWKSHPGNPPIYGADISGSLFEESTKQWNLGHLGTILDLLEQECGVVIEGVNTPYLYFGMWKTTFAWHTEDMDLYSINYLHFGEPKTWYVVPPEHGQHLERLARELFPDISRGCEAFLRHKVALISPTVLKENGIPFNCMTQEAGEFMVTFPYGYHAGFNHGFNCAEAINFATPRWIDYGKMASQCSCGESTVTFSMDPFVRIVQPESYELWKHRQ
# Tau fluor cs = counter-screen for tau fibril formation inhibitors; AID 1463; tau K18 P301L Alexa594 fluorescence, heparin fibrillization; Potency, µM (highest dose often 57.7 µM); 0.93% of 280,000 active; active = well fitted curve in the direction sought with a large enough effect; inconclusive = small, poorly fitted or top-dose-only effect, or another doubt; inactive = no such curve, though single readings can be large; an effect the other way counts as inactive or inconclusive; note: nearly all actives have a fitted effect of over 55% in size
#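 Human K18 P301L tau (15 uM unlabeled plus 0.24 uM Alexa 594-labeled, final) in 100 mM sodium acetate pH 7 was mixed with compound and 20 uM heparin and incubated 6 hr at 37 C.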
# HPGD block = blocks human HPGD enzyme activity; P15428; purified HPGD, NADH fluorescence kinetic, PGE2 substrate; Potency, µM, hits mostly inhibitors; 4.3% of 150,000 active; AID 894
# Target sequence (P15428 whole entry, looked up): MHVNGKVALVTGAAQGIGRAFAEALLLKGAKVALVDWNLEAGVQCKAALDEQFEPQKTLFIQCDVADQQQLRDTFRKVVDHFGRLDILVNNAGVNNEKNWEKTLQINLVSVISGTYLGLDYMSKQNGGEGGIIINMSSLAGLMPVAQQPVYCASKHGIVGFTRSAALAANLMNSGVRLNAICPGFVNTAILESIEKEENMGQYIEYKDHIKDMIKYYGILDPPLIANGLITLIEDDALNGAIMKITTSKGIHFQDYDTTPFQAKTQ
#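 20 nM HPGD preincubated 15 min at room temperature with compound in 50 mM Tris-HCl pH 8, 0.01% Tween 20. Started with 1 mM NAD+ and 30 uM prostaglandin E2; NADH fluorescence (360/450 nm) read 5 times over 30-s intervals, last minus first.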
# ALDH1A1 inh = ALDH1A1 (human) enzyme inhibition; 7.3% of 220,000 active; Potency, µM (titrated, usually from 75.3 µM), hits mostly inhibitors; P00352; AID 1030; Purified ALDH1A1, NADH fluorescence, propionaldehyde substrate
# Tau fibril ThT = tau fibrillization inhibition (ThT binding). Potency, µM (doses to about 57.4 µM), most hits filed as inhibitors. 2.1% of 270,000 active. recombinant tau K18 P301L (four-repeat tau fragment), heparin-induced fibrillization, ThT fluorescence. AID 1460. P10636; active = well fitted curve in the direction sought with a large enough effect; inconclusive = small, poorly fitted or top-dose-only effect, or another doubt; inactive = no such curve, though single readings can be large; an effect the other way counts as inactive or inconclusive; note: nearly all actives have a fitted effect of over 55% in size
#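 In this qHTS, human K18 P301L tau is incubated with compound and heparin for 6 hr at 37 C, and Thioflavin T fluorescence then reports fibril load.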
# Numbers stand for hits; - = inactive; ? = inconclusive; . = not tested or not shown; ! = not active in a repeat; [ ] = remark or other dose. Only some compounds are listed: those with a hit (about 9.9% of all), similar ones and a draw of the others. Unless noted, calls come from the whole dose curve; as a rule, active = well fitted inhibition curve with a large enough effect (not every such curve was filed as active); inconclusive = small, poorly fitted or top-dose-only effect, or another doubt; inactive = no such curve, though single readings can be large or run the other way.
SMILES,Tau fibril FP,KDM4E inh,Tau fluor cs,HPGD block,ALDH1A1 inh,Tau fibril ThT
COc1ccc(-n2c(=O)c3ccccc3n(Cc3cccc(C)c3)c2=O)cc1OC,-,-,-,.,-,-
Nc1nc(NCc2ccco2)nc(N2CCN(Cc3ccccc3)CC2)c1[N+](=O)[O-],-,-,-,.,-,-
COc1cc2c(cc1OC)C1N(CC2)C(=O)CCC12C(=O)CCCC2=O (stereo not given),-,.,-,?,-,-
C=CCNC(=S)NNc1nc2c(c(=O)[nH]1)C1(CCCCC1)Cc1ccccc1-2,?,?,?,?,13µM,-
CC(c1ccccc1)C1CC(=O)N(c2cc(Cl)ccn2)C1=O (stereo not given),-,-,-,.,.,-
NS(=O)(=O)c1ccc(NC(=S)NC(=O)c2ccc3c(c2)OCO3)cc1,-,-,-,.,?,-
COc1ccc(NC(=O)c2ccccc2[N+](=O)[O-])cc1,-,-,-,-,-,-
CCC(=O)N1CCCc2cc(S(=O)(=O)N3CCCc4ccccc43)ccc21,-,-,-,-,18µM,-
O=c1cc(Nc2ccc3c(c2)OCCO3)[nH]c(=O)n1C1CCCCC1,-,-,-,-,1µM,-
CC1(C(=O)Nc2nccs2)Cc2ccccc2C(=O)O1 (stereo not given),-,-,-,-,-,-
CCc1nc(SCc2ccc(Cl)cc2)n[nH]1,-,-,-,.,-,-
Cn1nnc(NC(=S)NC(=O)c2cc3ccccc3o2)n1,-,-,-,.,.,-
Cc1ccc(/C=C/C(=O)N2CCN(Cc3ccccc3)CC2)o1,-,-,-,-,8.9µM,?
O=C1CCCc2c1sc1nc3n(c(=O)c21)CCCCC3,-,?,-,-,?,-
OCCN1CCN(c2cc(C(F)(F)F)nc3c(F)cccc23)CC1,-,-,-,.,.,.
COc1ccc(OC)c(S(=O)(=O)NCC(c2cccs2)S(=O)(=O)c2ccc(F)cc2)c1 (stereo not given),-,.,-,.,.,-
CCOC(=O)c1ccccc1NS(=O)(=O)c1ccc(S(=O)(=O)N2CCCC2)cc1,-,?,?,-,22.4µM,-
CCOC(=O)C1=C(N)OC2=C(C(=O)CC(C)(C)C2)C1c1ccc(C)s1 (stereo not given),-,-,-,.,13µM,-
CC1CCN(C(=O)CSc2nc3[nH]ncc3c(=O)[nH]2)CC1,-,-,-,-,11.2µM,-
C1=C(c2ccccc2)CCN(c2nc3ccccc3n3cnnc23)C1,-,?,-,14.1µM,28.2µM,?
COc1cc(C(=O)Nc2nnc(C(C)(C)C)s2)c([N+](=O)[O-])cc1OC,-,-,-,20µM,?,-
C=C(C(C)=O)C(O)c1ccccc1 (stereo not given),-,-,-,?,-,-
Cc1ccc(C)n1-c1cccc(N)c1,-,?,?,-,?,15.8µM
C=CCN(CC=C)CCCOc1ccc(Br)cc1Cl,-,-,-,.,-,-
O=C(CSc1nc2ccccc2s1)Nc1ccc(Cl)c(C(=O)O)c1,-,-,-,.,2.5µM,-
SMILES,Tau fibril FP,KDM4E inh,Tau fluor cs,HPGD block,ALDH1A1 inh,Tau fibril ThT
NS(=O)(=O)c1ccc(N=Nc2c(-c3ccccc3)[nH]n(-c3nc(-c4ccccc4)cs3)c2=O)cc1,?,-,8.91µM[quencher],-,-,1.78µM
C=CCCC(=O)Nc1nc(C)c(-c2csc(Nc3cccc(OC)c3)n2)s1,?,-,?,-,-,14µM
Cc1cccc(C)c1NC(=O)Cn1c(=O)cc(C)c2c(C)nn(-c3cccc(Cl)c3C)c21,-,.,-,.,.,-
O=C(CN1CCOCC1)NC1CC2CCC1C2 (stereo not given),-,-,-,-,25µM,-
Oc1ccc(/C=N/Nc2ncnc3c2ncn3Cc2ccccc2)cc1O,-,10µM,?,25µM,?,?
CCN1CCCC1CN(Cc1cc2cc(C)cc(C)c2[nH]c1=O)C(=O)Nc1ccccc1OC (stereo not given),-,-,-,-,?,-
CCOC(=O)C1CC(c2ccc(Cl)cc2)=NNC1=O (stereo not given),-,-,-,.,-,-
N#Cc1c(NC(=O)CCC(=O)O)sc2c1CCCCC2,?,?,-,.,14.1µM,20µM
CC(/C=N/NC(=O)c1cccs1)=C\c1ccco1,-,?,-,.,7.94µM,?
CCCCC(CC)Cn1c(O)c(/C=C2\C=NN=C2c2ccccc2)sc1=S (stereo not given),18µM,-,-,-,-,-
COc1ccc(C(=O)c2oc3ccccc3c2NC(=O)COc2cccc(C)c2C)cc1,-,.,-,.,.,-
Cl/C(=C\n1cncn1)c1ccc(Cl)cc1Cl,-,-,-,14µM,?,?
Cc1cccc(C(=O)N2CCC(N3CCN(Cc4ccc(F)cc4)C(=O)C3=O)CC2)c1,-,.,-,.,.,-
CCCC(=O)N(C)c1nnc(-c2ccc(OC)cc2)s1,-,?,-,-,28.2µM,-
CCOC(=O)c1ccc(NC(=O)C2=C(C)C(=O)OC23CCN(C(C)C)CC3)cc1,-,.,-,.,.,-
CCCn1c(O)c(/C=C2\C=NN=C2c2ccccc2)sc1=S,18µM,-,?,-,-,-
CC1(C)CC(=O)c2sc(NC(=O)C3COc4ccccc4O3)nc2C1 (stereo not given),-,?,-,-,15.8µM,-
CC(C)(C)c1ccc(S(=O)(=O)/C=C\C#N)cc1,?,?,-,2.8µM,0.056µM,?
C/C(=N/NC(=O)c1cccnc1)C1=C(O)CC(C)(C)CC1=O,-,-,-,.,-,-
O=C(CN(CCc1ccccc1)C(=O)CNS(=O)(=O)c1ccccc1)NCc1ccco1,-,-,-,-,-,-
O=C(CCCC(=O)N1CCCc2ccccc21)N1CCCc2ccccc21,-,-,-,-,-,-
Cc1nnc(-c2cnn(-c3ccccc3)c2N)n1Cc1cccc(C(F)(F)F)c1,-,-,-,12.6µM,?,-
O=C(O)c1cccc(N2CCCC2=O)c1,-,-,-,20µM,?,-
COc1ccc(N2CCN(C(=O)C(C)n3c(=O)cc(C(F)(F)F)c4c(C)nn(C)c43)CC2)cc1 (stereo not given),-,.,-,.,.,?
CCc1ccc(OCCCn2c(-c3ccc(Cl)cc3)nc3ccccc3c2=O)cc1,?,.,-,.,.,-
COc1ccc(C(C)C)cc1S(=O)(=O)NCCc1c(C)[nH]c2ccc(C)cc12,?,.,10µM[quencher],.,.,?
Cn1c(=O)c2c(nc(CN3CCC(C(N)=O)CC3)n2Cc2c(F)cccc2Cl)n(C)c1=O,-,-,-,-,?,-
O=C(Nc1ccc(Cl)cc1)c1cc2c(cc1O)[nH]c1ccccc12,-,?,4µM[quencher],.,.,?
Cn1c(=O)c(-c2cc(F)cc(F)c2)nc2cnc(Oc3cccc(Cl)c3)nc21,.,.,.,-,?,.
COc1ccc(S(=O)(=O)N(CC(=O)NCCc2ccccc2)c2ccc(Cl)cc2)cc1,-,.,-,.,.,-
